The source of these data is PubChem BioAssay (NCATS).

Values joined by “and” are separate entries in the source; they are usually repeats but may differ in a detail not shown here. Equal entries are not always repeated. Inconclusive results are not listed. A number with no mark means an inactive call. Active and inactive are the calls of the source. The call rests on the fitted dose curve; in most records, active means well fitted curve in the direction sought with a large enough effect; inconclusive means small, poorly fitted or top-dose-only effect, or another doubt; inactive means no such curve, though single readings can be large; an effect the other way counts as inactive or inconclusive.

A short description of test [1]: Viability qHTS for spleen associated tyrosine kinase inhibitor (SYKi) naive MV4-11 cells (AID 1963823). Further: nearly all actives have a fitted effect of over 40% in size. The gist of the method:
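Seeding of 500 SYKi-naive MV4-11 cells per well onto pre-dispensed compounds preceded a 72 hr incubation at 37 C. Luminescent CellTiter-Glo signal, read after 10 min at room temperature, reflected viable cells.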

Test [2] is described as follows: Viability qHTS for spleen associated tyrosine kinase inhibitor (SYKi) drug resistant MV4-11 cells (AID 1963824). Further: nearly all actives have a fitted effect of over 35% in size. The gist of the method:
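CellTiter-Glo luminescence, read 10 min after reagent addition, reports viability after a 72 hr compound exposure. Cells are an MV4-11 line made resistant to SYK inhibition, seeded at 500 per well onto compound-containing plates.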
For orientation: qHTS replaces the single test concentration by a dilution series.

Test [3] in a line: Cellular viability qHTS for adrenocortical cancer (ACC) cell line SW-13 (AID 1963989). Further: nearly all actives have a fitted effect of over 65% in size.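 On activity (max response): cells grown in serum-free medium with ITS supplement; on the % scale 0 is the no-effect control and ±100 the full control effect.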 As to conditions: SW-13 ACC cells viability, CellTiter-Glo, 48 h; activity (max response): active compounds read low. Summed up:
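48 h treatment, SW-13 in ITS/DMEM serum-free; doses up to 46 uM; readout CellTiter-Glo luminescence; curve fit four-parameter logistic.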

Test [4] is described as follows: Cellular viability qHTS for adrenocortical cancer (ACC) cell line NCI-H295R (AID 1963990). Further: nearly all actives have a fitted effect of over 60% in size. The gist of the method: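 Compound titrations (up to 46 uM final) are applied to NCI-H295R cultures for 48 h at 37C. Viable cell number is estimated by CellTiter-Glo signal, normalised to DMSO and doxorubicin controls.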
Potency means the concentration at half of the fitted maximal effect.

For `CN(C)CCCSc1ccccc1NC(=O)/C=C/c1ccccc1`, the Potency result in test [1], in test [2] and in test [4] was “inactive” in each case. Moreover, the activity (max response) in test [3] is 8.03%.
For `CC1=C(C(=O)O)N2C(=O)[C@@H](NC(=O)[C@H](N)c3ccc(O)cc3)[C@H]2SC1`, the Potency entry in test [1], in test [2] and in test [4] was “inactive” throughout. In addition, the activity (max response) in test [3] is 8.09%.
On to `Cc1ccc(C(=O)C(=O)O)cc1C`, for which the Potency result in test [1], in test [2] and in test [4] was “inactive” each time. Besides, the activity (max response) in test [3] is 1.9%.
Turning to `CN1[C@@H]2CC[C@H]1CC(NC(=O)n1c(=O)[nH]c3ccccc31)C2` (stereo partly drawn), the Potency entry in test [1], in test [2] and in test [4] was “inactive” throughout. Moreover, the activity (max response) in test [3] was 2.49%.
Consider `Cc1c(F)ccc(C(=O)Nc2cc([N+](=O)[O-])ccc2N2CCN(C)CC2)c1Cl`, for which the Potency was 1.32 µM (active) in test [1] and 2.91 µM (active) in test [2]. In test [3], the activity (max response) is -19.1%. In addition, the Potency entry in test [4] was “inactive”.
As to `C#CC[C@H](c1nc2cc(Cl)ccc2c(=O)n1Nc1ccccc1)N(CCCN)C(=O)c1cccc(Cl)c1F`, the Potency in test [1] is 0.164 µM (active); in test [2], 0.206 µM (active); in test [3], 0.251 µM (active); in test [4], 3.55 µM (active).
In the case of `NCCCC[C@H](N[C@@H](CCc1ccccc1)C(=O)O)C(=O)N1CCC[C@H]1C(=O)O`, the Potency entry in test [1], in test [2] and in test [4] was “inactive” in each case. The activity (max response) in test [3] was 4.67%.
For the molecule `CC(=O)[C@]1(N)Cc2c(O)c3c(c(O)c2[C@@H](O[C@H]2C[C@H](O)[C@H](O)CO2)C1)C(=O)c1ccccc1C3=O`, the Potency in test [1] is 5.9 µM (active); in test [2] it was 4.68 µM (active). Further, in test [3], the activity (max response) was -6.73%. In addition, the Potency entry in test [4] was “inactive”.
Turning to `CC1(C)S[C@H]2[C@H](NC(=O)[C@@H](N)c3ccc(O)cc3)C(=O)N2[C@H]1C(=O)O`, the Potency entry in test [1], in test [2] and in test [4] was “inactive” each time. Further, the activity (max response) in test [3] is 7.49%.
As for `N#Cc1cc(NC(=O)C(=O)O)c(Cl)c(NC(=O)C(=O)O)c1`, the Potency result in test [1], in test [2] and in test [4] was “inactive” throughout. Further, the activity (max response) in test [3] was 14%.
Turning to `COC(C)(C)CCn1nc(Nc2c(C)cccc2C)c2cnc(Nc3ccc(OCCN4CCCC4)c(F)c3)nc21`, the Potency in test [1] is 731 nM (active) and 742 nM (active); in test [2], 1.03 µM (active) and 1.66 µM (active); in test [3], 2.82 µM (active); in test [4] it was 3.98 µM (active).
In the case of `COc1cc2nccc(Oc3ccc(NC(=O)c4cn(C(C)C)c(=O)n(-c5ccc(F)cc5)c4=O)cc3F)c2cc1OC`, the values for the Potency in test [1] and in test [2] were 0.186 µM (active) and 0.468 µM (active), respectively. Moreover, the activity (max response) in test [3] is 9.27%. Moreover, the Potency entry in test [4] is “inactive”.
As for `CNC[C@H](O)[C@@H](O)[C@H](O)[C@H](O)CO`, the Potency entry in test [1], in test [2] and in test [4] was “inactive” each time. The activity (max response) in test [3] was 1.47%.
Turning to `COc1cc(N2CCN(C)CC2)ccc1Nc1ncc2c(n1)N(C)c1ccccc1C(=O)N2C`, the Potency in test [1] was 0.934 µM (active); in test [2] it was 1.86 µM (active); in test [3], 15.8 µM (active); in test [4], 14.1 µM (active).
Take `O=C([O-])C[O-].[Pt+2]`: the Potency entry in test [1], in test [2] and in test [4] was “inactive” each time. Also, the activity (max response) in test [3] was -1.3%.
For the molecule `NC1=N[C@@]2(c3cc(NC(=O)c4ccc(F)cn4)ccc3F)COC[C@H]2CS1`, the Potency result in test [1] and in test [4] was “inactive” each time. Moreover, the Potency in test [2] was 14.8 µM (active). In test [3], the activity (max response) was -8.2%.
In the case of `C[C@]12CCC3=C4CCC(=O)C=C4CC[C@H]3[C@@H]1CC[C@@]2(O)CC#N`, the Potency result in test [1], in test [2] and in test [4] was “inactive” in each case. Besides, the activity (max response) in test [3] was 0.0754%.
On to `Cc1c(O)cccc1C(=O)NC(CSc1ccccc1)C(O)CN1CC2CCCCC2CC1C(=O)NC(C)(C)C` (stereo not drawn), for which the Potency is 16.6 µM (active) in test [1], 11.8 µM (active) in test [2], 28.2 µM (active) in test [3] and 17.8 µM (active) in test [4].
Turning to `COc1cc2c(cc1OC)C(=O)CC2`, the Potency result in test [1], in test [2] and in test [4] was “inactive” throughout. Besides, the activity (max response) in test [3] was 12.7%.
As to `COC(=O)/C=C/C(=O)OC`, the Potency entry in test [1], in test [2] and in test [4] was “inactive” throughout. For the same molecule, the activity (max response) in test [3] is -9.41%.
As to `CCS(=O)(=O)N1CCC([C@@H](C)n2c(C)c(C(=O)NCc3c(OC)cc(C)[nH]c3=O)c3ccccc32)CC1`, the Potency result in test [1], in test [2] and in test [4] was “inactive” throughout. In addition, the activity (max response) in test [3] is 8.68%.
Turning to `CC(=O)O[C@H]1CC[C@@]2(C)C(=CC[C@@H]3[C@@H]2CC[C@]2(C)C(C(C)=O)=CC[C@@H]32)C1`, the Potency entry in test [1], in test [2] and in test [4] was “inactive” in each case. Besides, the activity (max response) in test [3] was 8.77%.
`CN(C)C(=S)SC(=S)N(C)C`: the Potency in test [1] was 1.68 µM (active); in test [2], 1.68 µM (active); in test [3], 9.2 µM (active); in test [4], 2.31 µM (active).
With `COc1ccc(Cc2cnc(N)nc2N)cc1OC`, the Potency result in test [1], in test [2] and in test [4] was “inactive” each time. For the same molecule, in test [3], the activity (max response) is 8.41%.
Consider `Cc1ccc2cc(-c3c(C)ccc(C(=O)c4c(-c5ccccc5)n(C)n(-c5ccccc5)c4=O)c3N)ccc2n1`, for which the Potency is 4.61 µM (active) in test [1] and 9.34 µM (active) in test [2]. Besides, in test [3], the activity (max response) was -12.9%. Moreover, in test [4], the Potency entry was “inactive”.
As to `O=Cc1ccc(O)c(O)c1O`, the Potency result in test [1] and in test [2] was “inactive” throughout. In test [3], the activity (max response) is -7.42%. Besides, the Potency in test [4] is 18.4 µM (active).
For the molecule `O=C(NCc1cccc(O)c1)Nc1nc(-c2ccncc2)cs1`, the Potency is 10.3 µM (active) in test [1] and 16.4 µM (active) in test [2]. The activity (max response) in test [3] was -22.1%. The Potency result in test [4] was “inactive”.
